Data taken from PubChem BioAssay (NCATS).
Results filed as inconclusive are left out. Entries that show only a call come without a potency. Activity calls are given as the source filed them. The call rests on the fitted dose curve; in most records, active means well fitted curve in the direction sought with a large enough effect; inconclusive means small, poorly fitted or top-dose-only effect, or another doubt; inactive means no such curve, though single readings can be large; an effect the other way counts as inactive or inconclusive.

Assay: Quantitative High-Throughput drug screen in 47 multiple myeloma cell lines against the NCATS MIPE library collection: MOLP8_DSMZ cell viability assay (AID 1918977); further: nearly all actives have a fitted effect of over 45% in size
Settings: MOLP8 myeloma viability, CellTiter-Glo ATP luminescence, 48 h; series mostly up to 45.8 µM
Summary of the method: (§1)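 MIPE 4.0 approved/investigational drugs; 500 cells/well; 48 h 37 °C humidified 5% CO2; CTG luminescence readout; DMSO = 100%, media = 0% viability.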

Compound | Potency
O=C(Oc1ccc([N+](=O)[O-])cc1)N1CCN(Cc2cccc(Oc3ccccc3)c2)CC1 | inactive
O=C(N[C@@H](COc1ccc2[nH]c(=O)[nH]c2c1)c1ccccc1)c1cccn(Cc2ccc(F)c(F)c2)c1=O | inactive
CCC(=O)OC1CCC2C3CCC4=CC(=O)CC[C@@]4(C)C3CC[C@]12C (stereo partly drawn) | inactive

Assay: Quantitative High-Throughput drug screen in 47 multiple myeloma cell lines against the NCATS MIPE library collection: NCIH929_DSMZ cell viability assay (AID 1918978); further: nearly all actives have a fitted effect of over 35% in size; further: potency means the concentration at half of the fitted maximal effect
Settings: NCI-H929 myeloma viability, CellTiter-Glo ATP, 48 h; series mostly up to 45.8 µM
Summary of the method: as §1

Compound | Potency
CCCC[N+]1(C)[C@H]2CC(OC(=O)[C@H](CO)c3ccccc3)C[C@H]1[C@H]1O[C@H]12 (stereo partly drawn) | inactive
CCOC(=O)c1cncn1[C@H](C)c1ccccc1 | inactive
N#C[C@H](O[C@@H]1O[C@H](CO[C@@H]2O[C@H](CO)[C@H](O)[C@H](O)[C@H]2O)[C@H](O)[C@H](O)[C@H]1O)c1ccccc1 | 23.5 µM (active)
CC1(N2CCC(n3c([C@@H]4CCCNC4)nc4ccccc43)CC2)CCCCCCC1 | 11.8 µM (active)
CN(C)NC(=O)CCC(=O)O | inactive
O=c1[nH]c2ccccc2n1C1CCN(Cc2ccc(-c3[nH]c4cc5ncnc5cc4nc3-c3ccccc3)cc2)CC1 | 0.662 µM (active)
CC(C)N(CCNC(=O)CN1CCCC1=O)C(C)C | inactive
C[C@@H]1[C@H](O)[C@@H](C)C=CC=CCCC=CC=CC=CC=C[C@H](O[C@H]2O[C@@H](C)[C@H](O)[C@@H](N)[C@@H]2O)CC2O[C@](O)(C[C@@H](O)[C@H](O)CC[C@@H](O)C[C@@H](O)C[C@@H](O)CC(=O)O[C@H]1C)C[C@H](O)[C@H]2C(=O)O | inactive
CN[C@@H]1Cc2cccc3[nH]c(=O)n(c23)C1 | inactive
CC(=Cc1csc(C)n1)[C@@H]1C[C@H]2O[C@@H]2CCC[C@H](C)[C@@H](O)[C@@H](C)C(=O)C(C)(C)[C@@H](O)CC(=O)O1 | inactive
